PubChem BioAssay AID651768 (National Center for Advancing Translational Sciences (NCATS), 2012)
Hit rate of the full screen: of about 360,000 compounds, about 1,700 (0.47%) were called active. About 2% were inconclusive and are not listed. Calls come from the whole dose curve; as a rule, active = well fitted inhibition curve with a large enough effect; inconclusive = small, poorly fitted or top-dose-only effect; inactive = no such curve, though single readings can be large or run the other way. For the sample, actives were picked, then their nearest neighbours and some compounds at random.

The molecules below were run against Bifunctional 3'-5' exonuclease/ATP-dependent helicase WRN (Homo sapiens) (UniProt Q14191) (assay: qHTS for Inhibitors of WRN Helicase). Settings: WRN helicase unwinding, fluorescent forked duplex, kinetic; series mostly up to 114 µM.
Bifunctional 3'-5' exonuclease/ATP-dependent helicase WRN (Homo sapiens), sequence (Q14191 whole entry, looked up): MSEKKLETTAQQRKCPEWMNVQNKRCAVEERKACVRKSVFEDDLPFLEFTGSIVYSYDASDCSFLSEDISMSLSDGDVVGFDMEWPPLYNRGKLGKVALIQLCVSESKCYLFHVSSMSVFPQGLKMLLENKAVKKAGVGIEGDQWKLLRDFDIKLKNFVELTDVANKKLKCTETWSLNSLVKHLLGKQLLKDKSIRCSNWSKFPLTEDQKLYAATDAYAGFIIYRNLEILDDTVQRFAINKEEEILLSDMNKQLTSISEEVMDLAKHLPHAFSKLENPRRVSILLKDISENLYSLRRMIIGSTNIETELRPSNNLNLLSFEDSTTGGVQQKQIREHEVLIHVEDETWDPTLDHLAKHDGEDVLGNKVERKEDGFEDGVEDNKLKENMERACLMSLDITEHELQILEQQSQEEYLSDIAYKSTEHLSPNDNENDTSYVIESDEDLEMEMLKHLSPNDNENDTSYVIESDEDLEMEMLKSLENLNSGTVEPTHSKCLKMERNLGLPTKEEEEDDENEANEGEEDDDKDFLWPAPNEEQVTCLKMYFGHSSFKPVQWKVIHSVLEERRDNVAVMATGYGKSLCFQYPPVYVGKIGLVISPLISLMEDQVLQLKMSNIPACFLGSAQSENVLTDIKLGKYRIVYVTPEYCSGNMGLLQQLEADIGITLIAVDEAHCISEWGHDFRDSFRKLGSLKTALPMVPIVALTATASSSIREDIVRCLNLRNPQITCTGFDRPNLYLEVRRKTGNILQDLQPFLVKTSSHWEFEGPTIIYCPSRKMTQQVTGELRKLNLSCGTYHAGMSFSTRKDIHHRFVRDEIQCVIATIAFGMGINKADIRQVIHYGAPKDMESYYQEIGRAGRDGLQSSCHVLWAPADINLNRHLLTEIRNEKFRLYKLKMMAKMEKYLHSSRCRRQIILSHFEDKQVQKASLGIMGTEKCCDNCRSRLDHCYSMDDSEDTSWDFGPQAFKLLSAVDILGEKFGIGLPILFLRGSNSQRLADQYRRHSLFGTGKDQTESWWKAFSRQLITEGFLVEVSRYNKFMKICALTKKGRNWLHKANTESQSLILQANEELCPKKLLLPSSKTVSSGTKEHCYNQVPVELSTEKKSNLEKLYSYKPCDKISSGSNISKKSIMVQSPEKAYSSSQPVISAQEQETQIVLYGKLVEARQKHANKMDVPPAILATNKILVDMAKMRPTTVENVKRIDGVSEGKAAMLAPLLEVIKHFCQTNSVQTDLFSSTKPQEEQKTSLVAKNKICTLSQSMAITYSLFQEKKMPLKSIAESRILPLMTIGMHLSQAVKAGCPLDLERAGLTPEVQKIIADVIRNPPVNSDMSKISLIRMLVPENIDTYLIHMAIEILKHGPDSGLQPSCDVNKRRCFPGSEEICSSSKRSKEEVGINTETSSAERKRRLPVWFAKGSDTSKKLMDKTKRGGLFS
Source text: Inhibition of DNA repair is proposed as a strategy for combating cancer. Synthetic lethality is an approach that exploits preexisting DNA repair deficiencies in certain tumors to develop inhibitors of DNA repair pathways that compensate for the tumor-associated DNA repair deficiency. Because helicases play critical roles in the DNA damage response and in DNA repair, particularly in actively dividing and replicating cells, characterization of synthetic lethal relationships of DNA helicases may be of value in developing improved anticancer treatment strategies; moreover, small molecules that specifically target a given DNA helicase may be useful for understanding its role in cellular nucleic acid metabolism. The goal of this project is to identify small molecule, non-covalent chemical inhibitors of the Werner syndrome (WS) helicase (WRN), which plays an important role in cell proliferation, the replication stress response, and DNA repair. […] The WRN gene product that is defective in the chromosomal instability disorder has DNA helicase and exonuclease activities and interacts with a number of nuclear proteins to maintain genomic stability. We will employ an optimized high-throughput screening assay that utilizes a fluorescence intensity modulation scheme with a fluorophore and quencher positioned near one another within a duplex deoxyoligonucleotide that contains a single forked structure. After a high-throughput screen of the ~350,000-member Molecular Libraries Small Molecule Repository (MLSMR) collection, followed by data analysis and hit selection, a panel of confirmatory, as well as secondary and ternary, assays will be employed to identify high-confidence WRN inhibitors. Structure-activity relationships will be investigated for the top candidate inhibitor series through medchem expansion. These are the results of the primary screening campaign against the MLSMR. NIH Chemical Genomics Center [NCGC] NIH Molecular Libraries Probe Centers Network [MLPCN] MLPCN Grant: MH096530 Assay Submitter (PI): Robert Brosh, National Institute of Aging
Three muL of reagents (buffer in columns 3 and 4 as negative controls; WRN at 20 nM final concentration in columns 1 and 2 as positive controls; columns 5-48 as test reactions) will be dispensed into a 1536-well Greiner black plate via solenoid-valve based nanoliter dispensers. Compounds (23 nL each in columns 5-48) and control (23 nL each in column 2 as dose-response) will be transferred via a Kalypsys pintool equipped with a 1536-pin array. Plates will be incubated for 15 min at room temperature, and then 1 µL of substrate (100 nM forked duplex oligonucleotide and 2 mM ATP final concentrations) will be added to start reaction, and plate will be transferred into a ViewLux high-throughput CCD imager where reaction progress is measured in kinetic mode using standard red-fluorescence optics (excitation filter 525 nm, emission filter 598 nm).
Note: nearly all actives have a fitted effect of over 55% in size.
Potency is the fitted concentration of half-maximal effect.

Potency, inactive:
COc1ccc(Cn2c(=O)sc3ccccc32)cc1OC
Cc1cccc(CN2CCN(C3CN(Cc4cn(Cc5cc(C)cc(C)c5)nn4)S(=O)(=O)C3)CC2)c1 (stereo not given)
CCC(C)CN1C(=O)CSCC1(C)C(=O)NCc1ccccc1 (stereo not given)
C#CCOCCOCCOCCNc1nc(N2CCN(C(=O)[C@H](CO)n3cc([C@@H](N)C(C)C)nn3)CC2)nc(N2CCN(C(=O)[C@H](CCC(=O)O)n3cc([C@@H](N)[C@H](C)CC)nn3)CC2)n1
CC1CCCC(NC(=O)c2cc(-c3ccncc3)nc3ccccc23)C1C (stereo not given)
CC(=O)Nc1cncc(-c2ccccc2CO)n1
CC(NC(=O)C(=O)NN=C1CCC(C(C)(C)C)CC1)c1ccccc1 (stereo not given)
CN(C)NC(=O)C(NC(=O)c1ccc(N)cc1)C12CC3CC(CC(C3)C1)C2 (stereo not given)
COC(=O)[C@@]12C[C@@H](CC(=O)NCCCCc3ccccc3)C(=O)N(Cc3ccccc3)C1=CCC(C)(C)C2
Cc1cccc(C)c1Nc1nnc(SCC(=O)NCCCN2CCCC2=O)s1
COc1ccc(CNC(=O)/C(C#N)=C/c2cccc(OC)c2OC)cc1
C#CCOCCOCCOCCNc1nc(N2CCN(C(=O)C([C@@H](C)CC)n3cc(C(N)COC(=O)C(F)(F)F)nn3)CC2)nc(N2CCN(C(=O)[C@H](CCCCN)n3cc(C(N)CC(C)C)nn3)CC2)n1 (stereo not given in full)
Cc1ccc(C(=O)NNC(=O)OC(C)(C)C)c(Cl)c1
O=C(Nc1ccc(S(=O)(=O)N2CCOCC2)cc1)C1CCN(S(=O)(=O)c2ccc(Cl)cc2)CC1
COc1ccc(N(CC(=O)NCCSCc2cccc(Cl)c2)S(C)(=O)=O)cc1
CC(C)C[C@H]1CNC(=S)N1C[C@H]1CCCN1C[C@H](Cc1ccc(O)cc1)N1C[C@H](Cc2ccc(O)cc2)N(CC2CCCCC2)C1=S
O=C1NC[C@H](CCCCN2CCN(CCc3ccccc3)C(=O)C2=O)N(CC2CCCCC2)C1=O
CCOC(=O)c1[nH]c2ccc(OC)cc2c1NC(=O)N1CCOCC1
Cc1ccc(S(=O)(=O)NC[C@H]2O[C@@H](n3cnc4c(N)ncnc43)[C@H](O)[C@@H]2O)s1
CCCCn1c(SCc2ncc(-c3ccccc3)o2)nc2cc(S(N)(=O)=O)ccc21
O=C(O)C1C2C=CC(C2)C1C(=O)N1CCN(CCO)CC1 (stereo not given)
CCOC(=O)N1CCC(N2Cc3cccc(C(=O)Nc4ccc(S(=O)(=O)N(CC)CC)cc4)c3C2=O)CC1
COC(=O)[C@@]1(Cc2ccc(OC)cc2)[C@H]2c3cc(C(=O)N4CCCC4)n(Cc4ccc(OC(F)(F)F)cc4)c3C[C@H]2CN1C(=O)c1ccccc1
Cc1nnc(-c2ccc(Oc3ccc(C)c(C)c3)c([N+](=O)[O-])c2)o1
O=C1CC2(CCCCC2)Oc2ccc(OCC(=O)N3CCOCC3)cc21
CCC(=O)Nc1c(C)n[nH]c1C
COc1cc(/C=C/C(=O)OCC(=O)NC(=O)NCc2ccccc2)ccc1OCC#N
COc1ccc(C(C)=O)cc1COC(=O)Cn1cnc2ccccc2c1=O
COc1ccccc1Cc1c(-c2ccc(Cl)cc2)nc2c3ccccc3ccn12
CN(CC1CCCO1)S(=O)(=O)c1ccc(C(=O)Nc2ccc([N+](=O)[O-])cc2)cc1 (stereo not given)
C#CCOCCOCCOCCNc1nc(N2CCN(C(=O)[C@H](CCCCN)n3cc([C@@H](N)C(C)CC)nn3)CC2)nc(N2CCN(C(=O)[C@H](Cc3ccc(O)cc3)n3cc([C@@H](N)C(C)CC)nn3)CC2)n1 (stereo not given in full)
C=C1C(=O)OC2C1CCC(C)=CCCC1(C)OC21 (stereo not given)
O=C(CNS(=O)(=O)c1ccc(Br)s1)NCc1ccc2c(c1)OCO2
Cc1ccc2c(NC(=O)C3CC3)cccc2n1
CCN(CC)CC(=O)Nc1sc2c(c1C(=O)c1ccccc1C)CCC2
Cc1cc(Cl)ccc1C(=O)C1CCCN(C(=O)c2nonc2C)C1 (stereo not given)
CO/N=C/c1ccc(N2CCN(C(=O)c3cccc(Cl)c3)CC2)c([N+](=O)[O-])c1
O=C(C1CCN(CC2CCCCC2)CC1)N1CCCC1
COC(=O)[C@@]12C[C@@H](CC(=O)NCCCCc3ccccc3)C(=O)N(CCc3ccc(OC)c(OC)c3)C1=CCC(C)(C)C2
O=C(c1cccnc1)N(Cc1ccccc1)C(=O)c1cccnc1
CCOC(=O)COc1cc(OCC(=O)OCC)c2c(=O)cc(-c3ccccc3)oc2c1
Cc1c(NC(=O)COC(=O)/C=C/c2cccc(F)c2)c(=O)n(-c2ccccc2)n1C
COc1ccc(NC(=O)C(c2ccncc2)n2c(=O)c(-c3cc4ccccc4[nH]3)nc3ccccc32)cc1 (stereo not given)
CC(C)c1ccc(NC(=O)CCN2C(=O)c3ccc([N+](=O)[O-])cc3C2=O)cc1
CCCCN(C=O)c1c(CC)nc2c(OCc3ccccc3C(=O)OC)cccn12
CCc1ccc(N(CC(=O)NCc2cccnc2)S(=O)(=O)c2ccccc2)cc1
CCOC(=O)N1CCN(C(=O)c2ccc(CN(c3ccc(C)c(C)c3)S(C)(=O)=O)cc2)CC1
CCOCCC(=O)Nc1ccc2c(c1)c(=O)n(C)n2-c1ccc2ccccc2c1
CC(O)CN(Cc1ccc(Cl)cc1)CC(C)O (stereo not given)
O=C(CC1SC(N2CCOCC2)=NC1=O)Nc1ccccc1F (stereo not given)
CCCCN(CC)CCNC(=O)c1[nH]c(C)c(C(C)=O)c1C
COc1cc(O)c2c(=O)c3c(O)c(O)ccc3oc2c1OC
CCCCCCCNc1nc(Cl)nc(NCCO)n1
CCc1nc2ccc(C(=O)NCc3ccc(OC)cc3)cn2c1N(CC)Cc1cccc(Br)c1
COc1cccc(/C=N/NC(=O)C(=O)N2CCCC2)c1
COc1ccc(NC(=O)c2cc(-c3cc(OC)c(OC)c(OC)c3)nc3ccccc23)c(OC)c1
COC(=O)c1ccc(C(NC(=O)OCc2ccccc2)/C(C)=C/[C@@H](C)C(=O)NCc2ccc(OC)c(OC)c2)cc1 (stereo not given in full)
C#CCOCCOCCOCCNc1nc(N2CCN(C(=O)C(Cc3ccc(O)cc3)n3cc(C(N)CC(C)C)nn3)CC2)nc(N2CCN(C(=O)C(Cc3ccc(O)cc3)n3cc(C(N)C(C)CC)nn3)CC2)n1 (stereo not given)
C#CCOCCOCCOCCNc1nc(N2CCN(C(=O)[C@H](CCC(=O)O)n3cc(C(N)CO)nn3)CC2)nc(N2CCN(C(=O)[C@H](Cc3ccc(O)cc3)n3cc(C(N)[C@H](C)CC)nn3)CC2)n1 (stereo not given in full)
O=C(CSc1nnc(-c2ccncc2)o1)NCc1ccc(Cl)cc1
CC1CCCN(CCCNC(=O)CN2C(=O)COc3ccc(S(=O)(=O)N4CCOCC4)cc32)C1 (stereo not given)
O=C1Nc2ccc(Br)cc2/C1=N/N=C/C1=C(N2CCOCC2)C(=C\c2ccccc2)/CC1
CCc1ccc(CN(C)C(=O)CCc2nnc(-c3ccc(-c4ccccc4)cc3)o2)nc1
C#CCOCCOCCOCCNc1nc(N2CCOCC2)nc(N2CCN(C(=O)[C@H](Cc3ccc(O)cc3)n3cc(CCO)nn3)CC2)n1
CN1CCN(C(=O)c2ccc(-c3cc4nc(NCc5cccnc5)n(C)c(=O)c4s3)cc2)CC1
Nc1[nH]c(=S)nc2nc(-c3ccccc3)c(-c3ccccc3)nc12
Cc1nnsc1S(=O)(=O)Cc1ccccc1Cl

Potency, active:
C#CCOCCOCCOCCNc1nc(N2CCN(C(=O)CCCCCCCCCCNC(=O)[C@H](CCCCN)n3cc(C)nn3)CC2)nc(N2CCN(C(=O)CCCCCCCCCCNC(=O)[C@H](CO)n3cc(CCCSC)nn3)CC2)n1 50.1 µM
CC1=NN(c2ccc(Cl)c(C(=O)O)c2)C(=O)/C1=C/c1ccc(-c2ccccc2[N+](=O)[O-])o1 44.7 µM
O=C(N/N=C/c1ccco1)c1ccc(C(=O)N/N=C/c2ccco2)o1 39.8 µM
CN(C)c1nc(Nc2ccc(Cl)c(Cl)c2)nc(N(C)C)n1 79.4 µM
COc1ccc2[nH]c3c(C)c4cc[n+](C)cc4c(C)c3c2c1 22.4 µM
c1ccc(CSc2nnc(-c3ccco3)c(-c3ccco3)n2)cc1 28.2 µM
N#C/C(=C\C1=C(N2CCOCC2)C(=C\c2ccccc2)/CC1)C(=O)Nc1ccccc1F 15 µM
COc1ccc2c(c1)c(=Cc1ccc(N(C)C)cc1)c1cc(-c3ccccc3)[n+](C)n12 28.2 µM
O=C1C=CC(=O)N1c1ccc(N2CCCCC2)cc1 39.8 µM
CSc1nnc(SCc2nc3sc(C(=O)O)c(C)c3c(=O)[nH]2)s1 35.5 µM
COC(=O)c1ccc(COc2ccc(/C=C/C(=O)c3ccc(OC)c(CSCC(=O)O)c3)cc2OC)cc1 44.7 µM
COc1c(O)cc2oc(-c3ccc(O)c(O)c3)cc(=O)c2c1O 25.1 µM
Cc1ccc(/C=C(\C#N)C(=O)Nc2cccc3ncccc23)o1 20 µM
Cc1ccnc(-n2sc3ccccc3c2=O)n1 31.6 µM
COc1ccc(C(C[N+](=O)[O-])n2nc(C)cc2C)cc1 (stereo not given) 39.8 µM
COc1cc(/C=C2/SC(=S)N(Cc3ccccc3)C2=O)cc(OC)c1O 10 µM
O=c1ccc2c(-c3ccccc3S(=O)(=O)O)c3ccc(O)c(O)c3oc-2c1O 0.212 µM
Cn1ccc(=Nc2ccc(NC(=O)c3ccc(N=c4ccn(C)c5ccc([N+](=O)[O-])cc45)cc3)cc2)cc1 39.8 µM
